Measured values reported in PubChem BioAssay.

Assay: splicing luciferase reporter signal modulators, primary screen, spliceosome inhibition project, cell-based, HEK293, splice +/- reporter (AID 1101);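 note: HEK293 cells carrying a splicing-competent luciferase reporter gene; test concentration not given here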
Details: luminescence, 24 h, higher = more signal, called active from +8 up or from −8 down

z-score, inactive:
CO[C@H]1O[C@H](CO)[C@@H](OC(=O)Nc2ccc3c(c2)OCO3)[C@H](OC(=O)Nc2ccc3c(c2)OCO3)[C@@H]1OC(=O)Nc1ccc2c(c1)OCO2 -0.714
CCCC1(C(=O)OC)C=C2C(=C(C)C(=O)C2C)CN1 (stereo unspecified) 0.888
CO[C@H]1O[C@H](CO)[C@@H](OC(=O)Nc2ccccc2)[C@H](OC(=O)c2cc3ccccc3[nH]2)[C@H]1OC(=O)c1cc2ccccc2[nH]1 -0.447
O=C1O[C@H](c2ccccc2)[C@H](c2ccccc2)N2[C@H]1[C@@H](C(=O)O)[C@]1(C(=O)Nc3ccc(C#CCCO)cc31)[C@H]2c1ccccc1OCCO -0.888
CCCCC[C@H]1OC[C@@]23C=C(Br)[C@@H](CC12)[C@@]1(CO1)C3=O (stereo partly specified) 0.424
CCCCN1CC=CC23O[C@@H]4/C=C\CCC(C)OC(=O)C4[C@H]2C(=O)N(CCCO)[C@@H]3C1=O (stereo partly specified) 0.239
CC[C@@H]1C=C(C(=O)O)[C@H](c2ccc(C#N)cc2)N1S(=O)(=O)c1ccc(C)cc1 0.552
O=C1[C@H]2C=C(I)[C@H](C[C@@H]2OCCOCCO)[C@@]12CO2 -0.0672
COCCOC(=O)N1C(=O)[C@@]2(c3cc(C#CC4=CCCCC4)ccc31)[C@H](C(=O)Nc1nc3ccccc3s1)[C@H]1C(=O)O[C@H](c3ccccc3)[C@H](c3ccccc3)N1[C@@H]2c1ccc(O)cc1 0.111
COc1ccc([C@H]2OC[C@@H]3C[C@H](Cc4ccccc4)C(=O)N32)cc1 -0.524
NC(=O)NCC#Cc1ccc2c(c1)[C@]1(C(=O)N2)[C@H](c2ccccc2OCCO)N2[C@H](c3ccccc3)[C@H](c3ccccc3)OC(=O)[C@H]2[C@@H]1C(=O)O -0.724
CC1CC/C=C\[C@H]2OC34C=CCN(c5ccc(Cl)cc5)C(=O)[C@H]3N(C(C)CO)C(=O)[C@]4(C)C2C(=O)O1 (stereo partly specified) -0.718
CCOC(=O)C1=C[C@@H](C(C)C)N(S(=O)(=O)c2ccc(C)cc2)[C@H]1c1ccc(C(F)(F)F)cc1 0.317
OCCCC1=CC(c2ccc(CN3CCCC3)cc2)N(Cc2cc3c(cc2Br)OCO3)CC1 (stereo unspecified) 0.361
CCCCCCCCCC(O)C1C=CC2C(=O)N(c3ccccc3)C(=O)C2N1Nc1cc(OC)c(OC)c(OC)c1 (stereo unspecified) -0.901
COCCCNC(=O)[C@@]1(CCC(=O)OC(C)(C)C)N=C(c2ccc(OCCCO)cc2)O[C@H]1c1ccccc1N=[N+]=[N-] -0.912
COc1cc(OC)c(C(O)C2C=CC3C(=O)N(Cc4ccccc4)C(=O)C3N2n2cnnc2)cc1Br (stereo unspecified) -1.21
C[N+](C)(C)CCCC[C@@H]1NC(=O)[C@@H]2C[C@H](C(=O)NCCCCCCN)[C@H](c3cccc(OCCO)c3)N2C1=O -0.111
O=C1C2C=CC(C(O)C3CC=CCC3)N(Nc3ccccc3)C2C(=O)N1c1ccccc1 (stereo unspecified) -0.225
C=CCNC(=O)[C@H]1[C@@H]2C(=O)O[C@@H](c3ccccc3)[C@@H](c3ccccc3)N2[C@@H](c2ccccc2OCCO)[C@]12C(=O)N(C(=O)OCCOC)c1ccc(C#CC3(O)CCCCCC3)cc12 -0.725
COCCOC(=O)N1C(=O)[C@@]2(c3cc(C#CC4=CCCCC4)ccc31)[C@H](c1ccccc1OCCO)N1[C@H](c3ccccc3)[C@H](c3ccccc3)OC(=O)[C@H]1[C@@H]2C(=O)NC[C@H](O)c1ccccc1 -1.76
CCCC[C@@H](O)C1=C(COc2ccccc2)C[C@H]2C(=O)N(Cc3ccccc3)C(=O)[C@H]2[C@H]1CO -0.249
O=C1OCCC/C=C\[C@H]2OC34C=CCN(c5ccc6ccccc6c5)C(=O)[C@H]3N(CCO)C(=O)[C@@H]4C12 (stereo partly specified) -1.07
COC(=O)c1c(CC[C@@H](CO)NC(=O)N[C@@H](C)Cn2cc(-c3ccccn3)nn2)oc(C(C)=O)c1C(=O)OC -1.89
CC(C)C[C@@H]1NC(=O)[C@@H]2C[C@H](C(=O)NCCCCCCN)[C@H](c3cccc(OCCO)c3)N2C1=O 0.138
[N-]=[N+]=Nc1ccccc1C[C@@]1(C(=O)N2CCOCC2)N=C(c2ccc(OCCCO)cc2)O[C@@H]1c1ccccc1 -0.818
